Reference: PubChem BioAssay (NCATS)
Records with an inconclusive call do not appear. The source made the active and inactive calls. The call rests on the fitted dose curve; in most records, active means well fitted curve in the direction sought with a large enough effect; inconclusive means small, poorly fitted or top-dose-only effect, or another doubt; inactive means no such curve, though single readings can be large; an effect the other way counts as inactive or inconclusive.

Key:
HEK293 = experiment: Cytotoxic Profiling of Annotated Libraries Using Quantitative High-Throughput Screening (AID 1296008); settings: Five cell lines viability, CellTiter-Glo ATP luminescence, 48-72 h; max response: stronger effect = lower value; further: nearly all actives have a fitted effect of over 60% in size
How it was run: (§1)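 Cells exposed to compounds for 48 or 72 hr at 37 degrees Celsius. Viability read as ATP-coupled luminescence with CellTiter-Glo after 10 min at room temperature.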

KB-3-1 = experiment: as above; settings: Five cell lines viability, CellTiter-Glo ATP luminescence, 48-72 h; max response: stronger effect = lower value
How it was run: as §1

MCC-13 = experiment: qHTS assay to identify novel small-molecules to repurpose for Merkel cell carcinoma treatment (AID 1296009); settings: MCC and control cell lines, CellTiter-Glo viability, 72 h; series mostly up to 46 µM; further: nearly all actives have a fitted effect of over 60% in size
How it was run: (§2)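 Cells were incubated with compound for 72 hr at 37 degree celsius before CellTiter-Glo addition. Luminescence was normalized with no-cell wells as full cytotoxicity and DMSO as baseline.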

MCC-26 = experiment: as above; settings: MCC and control cell lines, CellTiter-Glo viability, 72 h; series mostly up to 46 µM
How it was run: as §2

MKL-2 = experiment: as above; settings: MCC and control cell lines, CellTiter-Glo viability, 72 h; series mostly up to 46 µM
How it was run: as §2

WaGa = experiment: as above; settings: MCC and control cell lines, CellTiter-Glo viability, 72 h; series mostly up to 46 µM
How it was run: as §2

CASKI = experiment: Primary qHTS to identify gynecologic anti-cancer compounds using libraries of approved drugs and bioactive compounds (AID 1345084); settings: Gynecologic cancer cell panel viability, ATPlite luminescence, 48 h; series mostly up to 57.5 µM; further: nearly all actives have a fitted effect of over 55% in size
How it was run: (§3)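 Five-point cytotoxicity, 48 h drug exposure at 37 C, 5% CO2, on cells seeded 16 h beforehand. ATP content read by ATPlite luminescence.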

Es-2 = experiment: as above; settings: Gynecologic cancer cell panel viability, ATPlite luminescence, 48 h; series mostly up to 57.5 µM
How it was run: as §3

HeLa = experiment: as above; settings: Gynecologic cancer cell panel viability, ATPlite luminescence, 48 h; series mostly up to 57.5 µM
How it was run: as §3

Hek293T = experiment: as above; settings: Gynecologic cancer cell panel viability, ATPlite luminescence, 48 h, control line for the selectivity index; series mostly up to 57.5 µM
How it was run: as §3

JEG-3 = experiment: as above; settings: Gynecologic cancer cell panel viability, ATPlite luminescence, 48 h; series mostly up to 57.5 µM
How it was run: as §3

HaCat [1] = experiment: Cytotoxic Profiling of Annotated Libraries Using Quantitative High-Throughput Screening (AID 1296008); settings: Five cell lines viability, CellTiter-Glo ATP luminescence, 48-72 h; max response: stronger effect = lower value; further: nearly all actives have a fitted effect of over 60% in size
How it was run: as §1

NIH3T3 = experiment: as above; settings: Five cell lines viability, CellTiter-Glo ATP luminescence, 48-72 h; max response: stronger effect = lower value
How it was run: as §1

HACAT [2] = experiment: qHTS assay to identify novel small-molecules to repurpose for Merkel cell carcinoma treatment (AID 1296009); settings: MCC and control cell lines, CellTiter-Glo viability, 72 h; at 44.8 µM (top of the series) unless noted; further: nearly all actives have a fitted effect of over 60% in size
How it was run: as §2

MKL-1 = experiment: as above; settings: MCC and control cell lines, CellTiter-Glo viability, 72 h; series mostly up to 46 µM
How it was run: as §2

UISO = experiment: as above; settings: MCC and control cell lines, CellTiter-Glo viability, 72 h; series mostly up to 46 µM
How it was run: as §2
On the % scale 0 is the no-effect control and ±100 the full control effect; potency means the concentration at half of the fitted maximal effect.

C[C@]12CC[C@@H]3c4ccc(O)cc4CC[C@H]3[C@H]1CC[C@H]2O
active: Potency (HEK293) 20.9 µM | Potency (KB-3-1) 11.8 µM
inactive: Potency (MCC-13) | Potency (MCC-26) | Potency (MKL-2)

CCOc1cc2c(c(F)c1OCC)C(=N)N(CC(=O)c1cc(N3CCOCC3)c(OC)c(C(C)(C)C)c1)C2
inactive: Potency (MCC-13) | Potency (MCC-26) | Potency (WaGa) | Potency (CASKI) | Potency (Es-2) | Potency (HeLa) | Potency (Hek293T) | Potency (JEG-3)

OCCNC1CCCc2c1[nH]c1ccc(-c3ccccc3)cc21 (stereo unspecified)
inactive: outcome (HaCat [1]) | outcome (HACAT [2]) | Potency (MCC-13) | Potency (MCC-26) | Potency (Es-2) | Potency (Hek293T) | Potency (JEG-3)
active: Potency (KB-3-1) 14.6 µM | Potency (NIH3T3) 16.4 µM | Potency (MKL-2) 26.4 µM | Potency (HeLa) 8.91 µM

CCOC(=O)[C@H](CCc1ccccc1)N[C@@H](C)C(=O)N1[C@@H](C(=O)O)C[C@H]2CCC[C@@H]21
inactive: Potency (MCC-13) | Potency (MKL-1) | Potency (UISO)
active: Potency (HEK293) 18.7 µM | Potency (HaCat [1]) 37.2 µM | Potency (MKL-2) 14.8 µM

CN1CCCN(C(=O)c2cccc(-c3ccc(C=C4C(=O)Nc5ccc(Cl)cc54)o3)c2)CC1
inactive: Potency (MCC-26)
active: Potency (KB-3-1) 23.5 µM | Potency (MKL-1) 5.26 µM | Potency (MKL-2) 16.6 µM | Potency (WaGa) 16.6 µM

C[C@H]1[C@@H](OC(=O)CCC(=O)O)O[C@@H]2O[C@@]3(C)CC[C@@H]4[C@H](C)CC[C@@H]1[C@@]24OO3
inactive: Potency (MCC-26) | Potency (CASKI)
active: Potency (HEK293) 2.35 µM | Potency (KB-3-1) 18.7 µM | Potency (NIH3T3) 20.9 µM | Potency (MKL-1) 10.5 µM | Potency (MKL-2) 5.26 µM | Potency (UISO) 4.18 µM | Potency (WaGa) 6.62 µM

NC(=O)N1CCC(CC(=O)N2CCC([C@H]3c4ncc(Br)cc4CCc4cc(Cl)cc(Br)c43)CC2)CC1
active: Potency (HEK293) 1.32 µM | Potency (HaCat [1]) 10.5 µM | Potency (WaGa) 11.8 µM
inactive: max response (NIH3T3) -22.6% | Potency (MCC-13) | Potency (MCC-26)

CC[C@@]1([C@@H]2O[C@@H]([C@H]3O[C@@](O)(CO)[C@H](C)C[C@H]3C)C[C@H]2C)CC[C@H]([C@]2(C)CC[C@]3(C[C@H](O)[C@@H](C)[C@@H]([C@@H](C)[C@@H](OC)[C@H](C)C(=O)O)O3)O2)O1
active: Potency (HEK293) 0.144 µM | Potency (MKL-1) 0.512 µM | Potency (MKL-2) 0.204 µM | Potency (UISO) 0.512 µM | Potency (WaGa) 0.457 µM
inactive: Potency (MCC-26)
